# According to PubChem BioAssay AID588727 (Southern Research Specialized Biocontainment Screening …, 2011):
# The whole screen tested about 350,000 compounds, of which about 450 (0.13%) were called active. The rule behind the calls is not given here. Not all results are given here. Results with a measured potency or affinity are listed apart.
# Assay: inhibitors of VEEV TC-83 cytopathic effect, confirmation, Vero cells (AID 588727)
# Conditions: VEEV TC-83 cytopathic effect inhibition, at 20 µM
# [1] = stronger effect = higher value unless noted
compound,measurement,setting,value
CC(C)=CCN1CCN(Cc2coc3ccc(C)cc3c2=O)CC1CCO (stereo unspecified),inhibition,[1],0.54% (inactive)
Cc1ccc2nc(NC(=O)Cn3nc(C)c([N+](=O)[O-])c3C)sc2c1,inhibition,[1],5.1% (inactive)
CN1CCN(C(=O)N2c3ccccc3C=Cc3ccccc32)CC1,inhibition,[1],0.28% (inactive)
CN(C)CCCNC(=O)c1cc2sc3ccccc3c2s1,inhibition,[1],0.94% (inactive)
COCCNC(=O)c1cc2sc3ccccc3c2s1,inhibition,[1],3.33% (inactive)
O=C1/C(=C/c2cccs2)SC(=S)N1CC(=O)N1CCCCC1CCO (stereo unspecified),inhibition,[1],2.22% (inactive)
COC(=O)C/C=C/N(Cc1ccccc1OC)S(=O)(=O)CCl,inhibition,[1],inactive
CN(C)c1ccc(NC2=C(Cl)C(=O)c3ccccc3C2=O)cc1,inhibition,[1],2.81% (inactive)
COc1ccc(NC2=C(NC(C)=O)C(=O)c3ccccc3C2=O)cc1,inhibition,[1],inactive
O=C(Nc1ccc2ccccc2c1)c1ccccc1[N+](=O)[O-],inhibition,[1],0.3% (inactive)
O=C(NC(=S)NCCN1CCOCC1)c1cccc(Cl)c1,inhibition,[1],2.05% (inactive)
O=S(=O)(NCC1CN(S(=O)(=O)c2c(F)cccc2F)C1)c1ccc2c(c1)OCCO2,inhibition,[1],0.08% (inactive)
Cc1ccc(Nc2nc(=O)c3cccnc3s2)cc1,inhibition,[1],inactive
CC(=O)c1ccc(Nc2nc(=O)c3cccnc3s2)cc1,inhibition,[1],2.57% (inactive)
CC(=O)c1cccc(Nc2nc(=O)c3cccnc3s2)c1,inhibition,[1],3.68% (inactive)
COc1ccc(OC)c(Nc2nc(=O)c3cccnc3s2)c1,inhibition,[1],4.47% (inactive)
COCOCCn1cc(CN2CCS(=O)(=O)N(Cc3ccc(-c4cccc(CO)c4)cc3)C(CC(C)C)C2=O)nn1 (stereo unspecified),inhibition,[1],6.1% (inactive)
CCOC(=O)[C@@H]1[C@H]2COc3ccc(Br)cc3[C@@H]2N2C(=O)N(c3cccc(Cl)c3)C(=O)[C@]12C,inhibition,[1],inactive
CCOC(=O)C1=C(N)c2ccccc2CC1C(C)C (stereo unspecified),inhibition,[1],inactive
CCOC(=O)C1=C(NC(=S)NC(=O)c2ccccc2)c2ccccc2CC1(C)CC (stereo unspecified),inhibition,stronger effect = higher value,11.4% (inactive)
same,inhibition,"measured here: 10K pilot screen inhibition, stronger effect = higher value",20.8%
O=C(c1ccc2c(c1)N(Cc1ccc(F)cc1)C(=O)c1ccccc1S2(=O)=O)N1CCN(c2ccccn2)CC1,inhibition,[1],8.23% (inactive)
Cc1ccc(C)c(CN2C(=O)c3ccccc3S(=O)(=O)c3ccc(C(=O)N4CCN(C)CC4)cc32)c1,inhibition,[1],0.5% (inactive)
CN1CCN(C(=O)c2ccc3c(c2)N(Cc2cccc(Cl)c2)C(=O)c2ccccc2S3(=O)=O)CC1,inhibition,[1],inactive
Cc1ccc(C(=O)N2CCN(c3ccccn3)CC2)cc1C,inhibition,[1],1.05% (inactive)
CC(=O)C(=Nc1cccc(Cl)c1)NNc1ccccc1C,inhibition,[1],inactive
CC(=O)Nc1ccc(C(=O)OCC(=O)c2cccc([N+](=O)[O-])c2)cc1,inhibition,[1],0.91% (inactive)
O=C(C[n+]1cccc(NC(=O)c2ccccc2)c1)c1cccc([N+](=O)[O-])c1,inhibition,[1],inactive
CCOC(=O)C1=C(COC(=O)c2cccc(NC(C)=O)c2)NC(=O)NC1C (stereo unspecified),inhibition,[1],1.96% (inactive)
CCOC(=O)Cn1c(S(=O)(=O)Cc2cccc(F)c2)nc(-c2ccccc2)c1-c1ccccc1,inhibition,[1],3.2% (inactive)
C#CCn1c(S(=O)(=O)Cc2ccccc2Cl)nc(-c2ccccc2)c1-c1ccccc1,inhibition,[1],1.45% (inactive)
CCOC(=O)Cn1c(S(=O)(=O)Cc2ccc(F)cc2)nc(-c2ccccc2)c1-c1ccccc1,inhibition,[1],5.03% (inactive)
C#CCn1c(S(=O)(=O)Cc2ccc(OC)cc2)nc(-c2ccccc2)c1-c1ccccc1,inhibition,[1],0.79% (inactive)
COC(=O)c1ccccc1-c1ccc(/C=N/Nc2nc(N3CCCC3)nc(N3CCCC3)n2)o1,inhibition,[1],9.1% (inactive)
COc1ccc(S(=O)(=O)N2CCCc3ccccc32)cc1OC,inhibition,[1],inactive
Cc1c(OCC(=O)N(C)C)ccc2c(-c3ccccc3)cc(=O)oc12,inhibition,[1],2.42% (inactive)
Cn1cccc1C(=O)NC(=O)COC(=O)c1ccc(S(C)(=O)=O)cc1,inhibition,[1],1.82% (inactive)
CCOC(=O)c1cc(-c2ccccc2)sc1NC(=O)C(C)(C)C,inhibition,[1],0.72% (inactive)
O=C(Nc1sc(-c2ccccc2)cc1C(=O)O)c1ccccc1,inhibition,[1],inactive
COC(=O)C1=C(CSCc2ccccc2)NC(=O)NC1c1cc(C)ccc1C (stereo unspecified),inhibition,[1],1.95% (inactive)
CNC(=S)Nc1ccc(-c2nc3ccc(C)cc3s2)cc1,inhibition,[1],5.72% (inactive)
CCC(C)(C)NC(=S)Nc1ccc(-c2nc3ccc(C)cc3s2)cc1,inhibition,[1],1.78% (inactive)
CCOC(=O)c1c(C)oc(NC(=O)CCl)c1C(=O)OCC,inhibition,[1],1.19% (inactive)
Cc1nn(Cc2ccc(Cl)cc2)c(C)c1NC(=O)c1cc(C(C)C)on1,inhibition,[1],0.91% (inactive)
Cc1cc(C(=O)Nc2c(C)nn(Cc3ccccc3Cl)c2C)no1,inhibition,[1],1.51% (inactive)
CNC(=O)c1cc(S(=O)(=O)Nc2ccc3c(c2)OCCO3)ccc1C,inhibition,[1],0.34% (inactive)
C#CCOCCOCCOCCNc1nc(OC)nc(N2CCN(C(=O)[C@H](CCC(=O)O)n3cc(C(N)CO)nn3)CC2)n1 (stereo partly specified),inhibition,[1],1.77% (inactive)
CN1CCN(CC(=O)Nc2cc(N3CCOCC3)ccc2[N+](=O)[O-])CC1,inhibition,[1],0.32% (inactive)
Cc1c(CCO)c(=O)[nH]n1S(=O)(=O)c1ccc(F)cc1,inhibition,[1],inactive
Cc1c(CCO)c(=O)[nH]n1C(=O)c1ccc(F)cc1,inhibition,[1],0.71% (inactive)
CN1C(=O)C2(NCCc3c2[nH]c2ccccc32)c2ccccc21 (stereo unspecified),inhibition,[1],1.48% (inactive)
CC1=CC(C)(C)N2C(=O)C3(NCCc4c3[nH]c3ccccc43)c3cccc1c32 (stereo unspecified),inhibition,[1],0.24% (inactive)
CCn1cc([N+](=O)[O-])c(C(=O)Nc2ccn(C34CC5CC(CC(C5)C3)C4)n2)n1,inhibition,[1],0.69% (inactive)
Cc1nn(C)c(C(=O)Nc2ccn(C34CC5CC(CC(C5)C3)C4)n2)c1[N+](=O)[O-],inhibition,[1],0.3% (inactive)
Cn1ncc([N+](=O)[O-])c1C(=O)Nc1ccc(C2CCCCC2)cc1,inhibition,[1],2.86% (inactive)
Cn1cc([N+](=O)[O-])c(C(=O)Nc2ccc(C(=O)N3CCCCC3)cc2)n1,inhibition,[1],10.8% (inactive)
CCOc1ccc(S(=O)(=O)N2CCCCC2)cc1NC(=O)C1=COCCO1,inhibition,[1],10.1% (inactive)
O=C1NC2=C(C(=O)CCC2)C(c2ccc([N+](=O)[O-])cc2)N1 (stereo unspecified),inhibition,[1],inactive
O=C(c1cccc(S(=O)(=O)N2CCc3ccccc32)c1)N1CCc2ccccc2C1,inhibition,[1],6.28% (inactive)
CN(CC(=O)Nc1ccccc1Br)C(=O)c1cccc(S(=O)(=O)N2CCc3ccccc32)c1,inhibition,[1],7.03% (inactive)
COc1ccc(N2CCN(C(=O)c3cccc(S(=O)(=O)N4CCc5ccccc54)c3)CC2)cc1,inhibition,[1],4.71% (inactive)
COc1cc2c(cc1OC)CN(C(=O)c1cccc(S(=O)(=O)N(C)C)c1)CC2,inhibition,[1],1.42% (inactive)
NS(=O)(=O)c1ccc(CNC(=O)c2cccc(S(=O)(=O)N3CCc4ccccc43)c2)cc1,inhibition,[1],2.16% (inactive)
COc1ccccc1N1CCN(C(=O)c2cccc(S(=O)(=O)N3c4ccccc4CC3C)c2)CC1 (stereo unspecified),inhibition,[1],5.41% (inactive)
O=C(c1cccc(S(=O)(=O)N2CCc3ccccc32)c1)N1CCOCC1,inhibition,[1],1.59% (inactive)
CC(=O)N1CCN(C(=O)c2cccc(S(=O)(=O)N3c4ccccc4CC3C)c2)CC1 (stereo unspecified),inhibition,[1],inactive
